Test results: PubChem BioAssay (NCI)
Compounds without any hit were thinned out: in the full panel of roughly 83,000, 20% have a hit.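 Single-dose data. Exposure time 48 hours. Values below 10 considered active.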 The source made the active and inactive calls.

system: HL-60(TB) leukemia; test: NCI-60 one-dose screen, 48 h (100 = growth as untreated, 0 = no growth, -100 = all killed); conditions: 10 µM unless noted

Row | SMILES | growth
1 | CCn1c(=S)[nH]c2c(=O)n(C)c(=O)n(C)c21 | 100% (inactive)
2 | C=C(C)[C@@H]1CC[C@]2(CNCCO)CC[C@]3(C)[C@H](CC[C@@H]4[C@@]5(C)CCC(N)[C@@](C)(CO)[C@@H]5CC[C@]43C)[C@@H]12 (stereo not given in full) | -63.7% (active)
3 | Nc1c2c(nc3ccc(Cl)cc13)CC(c1ccccc1)CC2=O (stereo not given) | 11% (inactive)
4 | COc1ccc(Cn2c(Br)c3c(c2-c2cc(OC)c(OC)c(OC)c2)CCc2sc(NC(=O)c4ccc(OC)cc4)nc2-3)cc1 | 56.4% (inactive)
5 | O=c1oc2ccc(I)cc2c(=O)n1-c1ccc(F)cc1F | -4.05% (active)
6 | CCOC(=O)c1nc(Nc2ccc(NC(=O)Nc3ccc(F)cc3)cc2)c2ccccc2n1 | 110% (inactive)
7 | O=CN1N=C(c2ccc(F)cc2)CC1c1cccc(Nc2ccnc3cc(C(F)(F)F)ccc23)c1 (stereo not given) | 8.69% (active)
8 | COc1cccc(-c2cc(-c3ccc(Nc4nc(Nc5ccc(Cl)cc5)nc(Nc5ccc(Cl)cc5)n4)cc3)nc(N)c2C#N)c1 | 24.5% (inactive)
9 | CC(C)(C)CC(C)(C)Nc1c(-c2ccncc2)nc2cnccn12 | 102% (inactive)
10 | C=C1C(=O)O[C@H]2[C@H]1CC/C(COC(=O)NCc1ccc(Cn3c(=O)sn(-c4ccc(C#N)cc4)c3=O)cc1)=C\CC[C@@]1(C)O[C@@H]21 | -13.1% (active)
11 | CN1C(=O)N(C)C2C1NN=c1s/c(=C\c3ccccc3)c(=O)n12 (stereo not given) | 16.9% (inactive)
12 | Cc1cc(C)n(-c2nnc3n2N=C(c2ccc(-c4ccccc4)cc2)CS3)n1 | 7.07% (active)
13 | C/C(=N\NC(N)=S)C(C)(C)O | 102% (inactive)
14 | CC(CN(C)C)Oc1ccc(OC(C)CN(C)C)c2c1C(=O)c1ccccc1C2=O (stereo not given) | 39.2% (inactive)
15 | N=C(N)c1ccc(-c2ccc(-c3ccc(Cl)c(Cl)c3)o2)cc1 | -45.5% (active)
16 | O=C1CCNC1 | 103% (inactive)
17 | Cc1nc2sc(C(=O)Nc3cccc4ccccc34)c(N)c2cc1C(C)O (stereo not given) | -24.1% (active)
18 | CC/C(=C(\c1ccc(O)cc1)c1ccc(OCCN(C)CCN(C)C(=O)CCCCC(=O)c2c(C)[nH]c(/C=C3\N=C(c4ccc[nH]4)C=C3OC)c2C)cc1)c1ccccc1 | 103% (inactive)
19 | CN(C)CCC(O)(Cc1ccccc1)c1ccccc1 (stereo not given) | 85% (inactive)
20 | CC(=O)OC1CCC2(C)C(CCC3C4CC=C(C(C)=O)C4(C)OC(=O)CC32)C1 (stereo not given) | -39.8% (active)

Row | SMILES | growth
21 | CCOc1cccc(/C=N/NC(=O)c2ccccc2Nc2ccnc(C(F)(F)F)c2)c1O | -4.47% (active)
22 | COc1ccc(/C=C(/C(=O)n2cnnn2)c2cc(OC)c(OC)c(OC)c2)cc1 | 4.64% (active)
23 | Cc1cc2ccccn2c1C(=O)c1ccc(C(=O)c2ccccc2)cc1 | -14.6% (active)
24 | CCN(CC)C(=O)C1=C(C)NC(=O)NC1c1ccc2c(c1)OCO2 (stereo not given) | 101% (inactive)
25 | CC(=O)NCCSC(=O)C(=O)SCCNC(C)=O | 83.6% (inactive)
26 | c1ccc(-c2cccc(-c3ccccn3)n2)nc1 | -16.9% (active)
27 | NCCNc1nc(-c2ccccc2)nc2nc(-c3ccccc3)oc12 | 97.9% (inactive)
28 | Oc1cc(Nc2ccnc3cc(Cl)ccc23)c2ncccc2c1 | 93.1% (inactive)
29 | COc1ccc([C@H]2[C@H](C(=O)Nc3cccnc3)c3ccccc3C(=O)N2c2ccccc2)cc1 | 90.2% (inactive)
30 | FC(F)(F)c1nc2c(NCc3ccc(-c4ccccc4)cc3)cccc2[nH]1 | 21.1% (inactive)
31 | CCCCCCCC/C=C\CCCCCCCCOc1ccc(CC(=O)NCC[N+]2(C)CCOCC2)cc1 | -14% (active)
32 | O=C(Cc1ccc(F)c(Cl)c1)Nc1cc(C2(C(F)(F)F)CC2)nn1CC1CCCCC1 | 14.8% (inactive)
33 | COCCN1CCN(Cc2ccc(-c3n[nH]c4c3C(=O)c3c(NC(=O)NN5CCOCC5)cccc3-4)cc2)CC1 | -36.9% (active)
34 | Cc1c(O)c(O)cc2c3c(oc12)CC(c1ccc2c(c1)OCO2)CC3=O (stereo not given) | 73.7% (inactive)
35 | O=C(NCCN1CCCC1)n1cc(-c2ccncc2)c(-c2cc(O)cc(Cl)c2)n1 | 95% (inactive)
36 | Oc1c(C(Nc2ccccc2)c2ccccc2)ccc2cccnc12 (stereo not given) | 15.7% (inactive)
37 | COc1cccc(C2(C)Nc3ccccc3-c3nc4ccccc4n32)c1 (stereo not given) | 89.1% (inactive)
38 | COc1cc(-c2c(C#N)c(-c3cccs3)nc3c2c(-c2ccccc2)nn3-c2ccccc2)ccc1O | 99.3% (inactive)
39 | C[C@H]1C(=O)C23CCC1C[C@@]21O[C@@H]2C(C)(C)C=CC(=O)C23COC1=O | 97.8% (inactive)
40 | CCCCCCCCn1ccc2cc(NC(=O)Cn3cc(CN4CCCCCC4)nn3)ccc21 | -43.1% (active)
